{"source": "PubChem BioAssay (NCATS)", "key": {"[1]": {"assay": "Cytotoxicity counterscreen for inhibitors of SARS-CoV-2 cell entry (AID 1645845); also: nearly all actives have a fitted effect of over 50% in size", "outline": "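Counterscreen run in the same HEK293-ACE2 line as the pseudotyped-particle entry assay, without particles. Viability after 48 h at 37 C was read as ATP luminescence, scaled between cell-containing and cell-free wells.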"}, "[2]": {"assay": "Primary qHTS to identify inhibitors of SARS-CoV-2 cell entry (AID 1645846); also: nearly all actives have a fitted effect of over 45% in size; also: potency is read from the fitted curve at half-maximal effect", "settings": "activity change, negative = inhibition: at 57.1 µM (top of the series) unless noted", "outline": "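Using luciferase-reporting pseudoviruses carrying Wuhan-Hu-1 spike, the screen tracks entry into stably ACE2-expressing cells over 48 hr. Activity is expressed relative to spike particles versus particles lacking any fusion protein.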"}}, "note": "Values joined by “and” are separate entries in the source; they are usually repeats but may differ in a detail not shown here. Equal entries are not always repeated. Inconclusive results are not listed. Entries that show only a call come without a potency. A structure can be active in one record and inactive in another. Active and inactive are the calls of the source. Calls follow the shape of the full dose curve."}
{"smiles": "CCC(CN)=C(c1ccccc1)c1ccccc1", "values": [{"measurement": "Potency", "setting": "[1]", "result": "inactive"}, {"measurement": "activity change, negative = inhibition", "setting": "[2]", "result": 2.6, "unit": "%"}]}
{"smiles": "OC(CCCN1CCCCC1)(c1ccccc1)c1ccccc1", "values": [{"measurement": "Potency", "setting": "[1]", "result": "inactive"}, {"measurement": "activity change, negative = inhibition", "setting": "[2]", "result": -24.7, "unit": "%"}]}
{"smiles": "O=C(NN1CCCC1)NS(=O)(=O)c1ccc(Cl)cc1", "values": [{"measurement": "Potency", "setting": "[1]", "result": "inactive"}, {"measurement": "Potency", "setting": "[2]", "result": "inactive"}]}
{"smiles": "CCCCCCCCCCCCCCCCCCOCC(O)CO", "note": "(centres undefined)", "values": [{"measurement": "Potency", "setting": "[1]", "result": "inactive"}, {"measurement": "activity change, negative = inhibition", "setting": "[2]", "result": 2.2, "unit": "%"}]}
{"smiles": "CCOC(=O)OC(C)OC(=O)[C@@H]1N2C(=O)[C@@H](NC(=O)[C@H](N)c3ccccc3)[C@H]2SC1(C)C", "note": "(some centres undefined)", "values": [{"measurement": "Potency", "setting": "[1]", "result": "inactive"}, {"measurement": "activity change, negative = inhibition", "setting": "[2]", "result": -12.7, "unit": "%"}]}
{"smiles": "Cc1ncc(COP(=O)(O)O)c(C=O)c1O", "values": [{"measurement": "Potency", "setting": "[1]", "result": "inactive"}, {"measurement": "activity change, negative = inhibition", "setting": "[2]", "result": -19, "unit": "%"}]}
{"smiles": "C/C(=C(\\CCOP(=O)(O)O)SC(=O)c1ccccc1)N(C=O)Cc1cnc(C)nc1N", "values": [{"measurement": "activity change, negative = cytotoxicity", "setting": "[1]", "result": "0.654% [at 5.25 µM] (inactive)"}, {"measurement": "outcome", "setting": "[2]", "result": "inactive [at 5.25 µM]"}]}
{"smiles": "CCOC(=O)c1ccc(C#Cc2ccc3c(c2)C(C)(C)CCS3)nc1", "values": [{"measurement": "Potency", "setting": "[1]", "result": "inactive"}, {"measurement": "Potency", "setting": "[2]", "result": "inactive"}]}
{"smiles": "CCC(=O)O[C@]1(C(=O)COC)[C@@H](C)C[C@H]2[C@@H]3CCC4=CC(=O)C=C[C@]4(C)C3(F)[C@@H](O)C[C@@]21C", "note": "(some centres undefined)", "values": [{"measurement": "Potency", "setting": "[1]", "result": "inactive"}, {"measurement": "Potency", "setting": "[2]", "result": "inactive"}]}
{"smiles": "CC1(C)[C@H](C(=O)O)N2C(=O)C[C@H]2S1(=O)=O", "values": [{"measurement": "Potency", "setting": "[1]", "result": "inactive"}, {"measurement": "Potency", "setting": "[2]", "result": "inactive"}]}
{"smiles": "CC1CC(=O)NN=C1c1ccc(NCC(C)(C)NCC(O)COc2cc(Cl)ccc2C#N)cc1", "note": "(centres undefined)", "values": [{"measurement": "Potency", "setting": "[1]", "result": "inactive"}, {"measurement": "activity change, negative = inhibition", "setting": "[2]", "result": -23.2, "unit": "%"}]}
{"smiles": "CCNC(=O)NCCCOc1cccc(CN2CCCCC2)c1", "values": [{"measurement": "Potency", "setting": "[1]", "result": "inactive"}, {"measurement": "Potency", "setting": "[2]", "result": "inactive"}]}
{"smiles": "C=CCCCCCCCCC(=O)O", "values": [{"measurement": "Potency", "setting": "[1]", "result": "inactive"}, {"measurement": "Potency", "setting": "[2]", "result": "inactive"}]}
{"smiles": "O=C1c2ccccc2C(=O)C1c1ccccc1", "values": [{"measurement": "Potency", "setting": "[1]", "result": "inactive"}, {"measurement": "Potency", "setting": "[2]", "result": "inactive"}]}
{"smiles": "CN1[C@@H]2CC[C@H]1CC(OC(=O)c1c[nH]c3ccccc13)C2", "note": "(some centres undefined)", "values": [{"measurement": "Potency", "setting": "[1]", "result": "inactive"}, {"measurement": "Potency", "setting": "[2]", "result": "inactive"}]}
{"smiles": "CN(C(=O)c1c(O)c2ccccc2n(C)c1=O)c1ccccc1", "values": [{"measurement": "Potency", "setting": "[1]", "result": "inactive"}, {"measurement": "activity change, negative = inhibition", "setting": "[2]", "result": -55.9, "unit": "%"}]}
{"smiles": "CN(C)CCCOC1(Cc2ccccc2)CCCCCC1", "values": [{"measurement": "Potency", "setting": "[1]", "result": "inactive"}, {"measurement": "activity change, negative = inhibition", "setting": "[2]", "result": -0.0488, "unit": "%"}]}
{"smiles": "CC(=O)CCC(=O)O", "values": [{"measurement": "Potency", "setting": "[1]", "result": "inactive"}, {"measurement": "Potency", "setting": "[2]", "result": "inactive"}]}
{"smiles": "CC(=O)[C@H]1CC[C@H]2[C@@H]3CC=C4C[C@@H](O)CC[C@]4(C)[C@H]3CC[C@]12C", "values": [{"measurement": "Potency", "setting": "[1]", "result": "inactive"}, {"measurement": "Potency", "setting": "[2]", "result": "inactive"}]}
{"smiles": "CCCCCCOC(=O)NC(=N)c1ccc(NCc2nc3cc(C(=O)N(CCC(=O)OCC)c4ccccn4)ccc3n2C)cc1", "values": [{"measurement": "Potency", "setting": "[1]", "result": "inactive"}, {"measurement": "Potency", "setting": "[2]", "result": "22.4 µM (active)"}, {"measurement": "activity change, negative = inhibition", "setting": "[2]", "result": -62, "unit": "%"}]}
{"smiles": "CN(C)CC/C=C1\\c2ccccc2Sc2ccc(Cl)cc21", "values": [{"measurement": "Potency", "setting": "[2]", "result": "20 µM (active)"}]}
{"smiles": "Cc1cc(C(C)(C)C)cc(C)c1CC1=NCCN1", "values": [{"measurement": "Potency", "setting": "[1]", "result": "inactive"}, {"measurement": "Potency", "setting": "[2]", "result": "inactive"}, {"measurement": "activity change, negative = inhibition", "setting": "[2]", "result": -16.7, "unit": "%"}]}
{"smiles": "CCOCC(O)COc1ccc(NC(=O)CC[S+](C)C)cc1", "note": "(centres undefined)", "values": [{"measurement": "Potency", "setting": "[1]", "result": "inactive"}, {"measurement": "Potency", "setting": "[2]", "result": "inactive"}, {"measurement": "activity change, negative = inhibition", "setting": "[2]", "result": -2.31, "unit": "%"}]}
{"smiles": "C1CCC(C(CC2CCCCN2)C2CCCCC2)CC1", "note": "(centres undefined)", "values": [{"measurement": "Potency", "setting": "[2]", "result": "12.6 µM (active) and 17.8 µM (active)"}]}
{"smiles": "CCCc1cc(C(N)=S)ccn1", "values": [{"measurement": "Potency", "setting": "[1]", "result": "inactive"}, {"measurement": "Potency", "setting": "[2]", "result": "inactive"}, {"measurement": "activity change, negative = inhibition", "setting": "[2]", "result": -4.59, "unit": "%"}]}
{"smiles": "O=C(O)C(=O)Nc1cccc(-c2nn[nH]n2)c1", "values": [{"measurement": "Potency", "setting": "[1]", "result": "inactive"}, {"measurement": "Potency", "setting": "[2]", "result": "inactive"}, {"measurement": "activity change, negative = inhibition", "setting": "[2]", "result": -0.181, "unit": "%"}]}
{"smiles": "N[C@@H](CSSC[C@H](N)C(=O)O)C(=O)O", "values": [{"measurement": "activity change, negative = inhibition", "setting": "[2]", "result": "-10.6% [at 0.702 µM]"}]}
{"smiles": "Oc1c(Cl)cc(Cl)c(Cl)c1Cc1c(O)c(Cl)cc(Cl)c1Cl", "values": [{"measurement": "Potency", "setting": "[2]", "result": "3.16 µM (active)"}]}
{"smiles": "CCN[C@H]1C[C@H](C)S(=O)(=O)c2sc(S(N)(=O)=O)cc21", "values": [{"measurement": "Potency", "setting": "[1]", "result": "inactive"}, {"measurement": "Potency", "setting": "[2]", "result": "inactive"}, {"measurement": "activity change, negative = inhibition", "setting": "[2]", "result": -17.9, "unit": "%"}]}
{"smiles": "O=c1c(-c2ccccc2)c1-c1ccccc1", "values": [{"measurement": "Potency", "setting": "[2]", "result": "31.6 µM (active)"}]}
{"smiles": "COc1ccc2[nH]c(S(=O)Cc3ncc(C)c(OC)c3C)nc2n1", "note": "(centres undefined)", "values": [{"measurement": "Potency", "setting": "[1]", "result": "inactive"}, {"measurement": "Potency", "setting": "[2]", "result": "inactive"}, {"measurement": "activity change, negative = inhibition", "setting": "[2]", "result": -10.1, "unit": "%"}]}
{"smiles": "COc1cccc2c1C(=O)c1c(O)c3c(c(O)c1C2=O)C[C@@](O)(C(C)=O)C[C@@H]3O[C@H]1C[C@H](N)[C@H](O)[C@H](C)O1", "values": [{"measurement": "activity change, negative = inhibition", "setting": "[2]", "result": "-92.1% and -98%"}]}
{"smiles": "CCCCCOc1ccc(C2SC(=O)NC2=O)cc1OCC", "note": "(centres undefined)", "values": [{"measurement": "activity change, negative = inhibition", "setting": "[2]", "result": -11.6, "unit": "%"}]}
{"smiles": "NCCc1cnc[nH]1", "values": [{"measurement": "Potency", "setting": "[1]", "result": "inactive"}, {"measurement": "Potency", "setting": "[2]", "result": "inactive"}, {"measurement": "activity change, negative = inhibition", "setting": "[2]", "result": 0.209, "unit": "%"}]}
{"smiles": "O=C1CC2(CCCC2)CC(=O)N1CCCCN1CCN(c2ncccn2)CC1", "values": [{"measurement": "activity change, negative = inhibition", "setting": "[2]", "result": 0.863, "unit": "%"}]}
{"smiles": "C[C@]12CCC(=O)C=C1CC[C@@H]1[C@@H]2[C@@H](O)C[C@@]2(C)[C@H]1CC[C@]2(O)C(=O)CO", "values": [{"measurement": "Potency", "setting": "[1]", "result": "inactive"}, {"measurement": "Potency", "setting": "[2]", "result": "inactive"}, {"measurement": "activity change, negative = inhibition", "setting": "[2]", "result": 4.28, "unit": "%"}]}
{"smiles": "C/C=C/C(=O)N(CC)c1ccccc1C", "values": [{"measurement": "Potency", "setting": "[1]", "result": "inactive"}, {"measurement": "Potency", "setting": "[2]", "result": "inactive"}, {"measurement": "activity change, negative = inhibition", "setting": "[2]", "result": -9.15, "unit": "%"}]}
{"smiles": "OC[C@H]1O[C@@H](O[C@@H]2[C@@H](CO)O[C@](O)(CO)[C@H]2O)[C@H](O)[C@@H](O)[C@H]1O", "values": [{"measurement": "Potency", "setting": "[1]", "result": "inactive"}, {"measurement": "Potency", "setting": "[2]", "result": "inactive"}, {"measurement": "activity change, negative = inhibition", "setting": "[2]", "result": -4.13, "unit": "%"}]}
